# The supplement of paper PMC9262897, “Low-cost anti-mycobacterial drug discovery using engineered E. coli” (Nature Communications, 2022)
# Structures can show the parent of a compound that is named as a salt. ± gives the standard deviation of the averaged measurements.
# Experiments:
# Assay in all cases: growth (OD600 after 10 h); higher = more growth (less inhibition)
# [1] = tested on: E. coli TESEC Alr+ wild-type control; conditions: compound 0.1 mM; raw OD600 reference: median of DMSO wells 0.241, cell-free background 0.041
# Method: (§1)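 TESEC Mtb Alr E. coli, or the Alr+ wild-type control, in 384-well plates with Prestwick library compounds at 0.1 mM and 1% DMSO, across arabinose induction levels of 1E3 to 1E7 nM. Growth is read as OD600 after 10 h at 37 °C in triplicate biological replicates.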
# E. coli TESEC Mtb Alr [2] = conditions: compound 0.1 mM
# Method: as §1
# E. coli TESEC Mtb Asd = conditions: compound 0.1 mM
# Method: (§2)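 TESEC E. coli strains in which the native enzyme is deleted and replaced by arabinose-inducible Mtb Asd, DapB, CysH or TrpD, each grown in its selective medium. Strains were screened against the Prestwick library at 0.1 mM and 1% DMSO in 384-well format at low and high arabinose induction. Growth is read as OD600 after 10 h in triplicate.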
# E. coli TESEC Mtb DapB = conditions: compound 0.1 mM
# Method: as §2
# E. coli TESEC Mtb Alr [3] = conditions: compound 0.1 mM; remark: listed apart in the source
# Method: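 TESEC Mtb Alr E. coli (ΔaraC ΔtolC ΔentC Δalr ΔdadX, arabinose-inducible Mtb Alr) or the Alr+ wild-type control strain, grown in defined M9-fructose medium without D-alanine in 96-well plates with Prestwick library compounds at 0.1 mM and 1% DMSO. Low Alr induction is 0.1 µM arabinose and high induction is 10 mM arabinose.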
# [4] = arabinose 1000 nM, raw OD600 reference: median of DMSO wells 0.294, cell-free background 0.041
# [5] = arabinose 10000 nM, raw OD600 reference: median of DMSO wells 0.264, cell-free background 0.041
# [6] = arabinose 100000 nM, raw OD600 reference: median of DMSO wells 0.201, cell-free background 0.041
# [7] = arabinose 1000000 nM, raw OD600 reference: median of DMSO wells 0.193, cell-free background 0.041
# [8] = arabinose 10000000 nM, raw OD600 reference: median of DMSO wells 0.146, cell-free background 0.041
# [9] = arabinose induction (level): High, raw OD600 reference: median of DMSO wells 0.331, cell-free background 0.041
# [10] = arabinose induction (level): Low, raw OD600 reference: median of DMSO wells 0.417, cell-free background 0.041
# [11] = arabinose induction (level): High, raw OD600 reference: median of DMSO wells […], cell-free background 0.041
# [12] = arabinose induction (level): Low, raw OD600 reference: median of DMSO wells 0.227, cell-free background 0.041
# [13] = arabinose 100 nM, raw OD600 reference: median of DMSO wells 0.413, cell-free background 0.052
# [14] = arabinose 10000000 nM, raw OD600 reference: median of DMSO wells […], cell-free background 0.052
Structure (SMILES),growth [1],growth (E. coli TESEC Mtb Alr [2]; [4]),growth (E. coli TESEC Mtb Alr [2]; [5]),growth (E. coli TESEC Mtb Alr [2]; [6]),growth (E. coli TESEC Mtb Alr [2]; [7]),growth (E. coli TESEC Mtb Alr [2]; [8]),growth (E. coli TESEC Mtb Asd; [9]),growth (E. coli TESEC Mtb Asd; [10]),growth (E. coli TESEC Mtb DapB; [11]),growth (E. coli TESEC Mtb DapB; [12]),growth (E. coli TESEC Mtb Alr [3]; [13]),growth (E. coli TESEC Mtb Alr [3]; [14])
CC#C[C@]1(O)CC[C@H]2[C@@H]3CCC4=CC(=O)CCC4=C3[C@@H](c3ccc(N(C)C)cc3)C[C@@]21C [Mifepristone],0.142 ± 0.0098,0.181 ± 0.013,0.207 ± 0.016,0.138 ± 0.0049,0.0733 ± 0.003,0.1374 ± 0.00076,0.241 ± 0.077,0.216 ± 0.015,0.199 ± 0.0078,0.236 ± 0.013,0.411 ± 0.009,0.116 ± 0.012
Nc1nc(F)nc2c1ncn2[C@@H]1O[C@H](CO)[C@@H](O)[C@@H]1O [Fludarabine],0.207 ± 0.0038,0.216 ± 0.0082,0.241 ± 0.0025,0.168 ± 0.011,0.185 ± 0.0037,0.133 ± 0.0056,0.272 ± 0.031,0.222 ± 0.035,0.168 ± 0.014,0.194 ± 0.028,0.411 ± 0.0067,0.31 ± 0.004
Cc1c(N(C)CS(=O)(=O)O)c(=O)n(-c2ccccc2)n1C [Dipyrone],0.245 ± 0.0074,0.323 ± 0.022,0.251 ± 0.0032,0.217 ± 0.023,0.169 ± 0.0052,0.157 ± 0.0028,0.488 ± 0.025,0.452 ± 0.0059,0.204 ± 0.003,0.23 ± 0.012,0.4104 ± 0.0007,0.335 ± 0.011
CN(C)CCC(c1ccc(Br)cc1)c1ccccn1 (centres undefined) [Brompheniramine maleate],0.218 ± 0.0069,0.293 ± 0.0063,0.264 ± 0.0057,0.209 ± 0.037,0.162 ± 0.0032,0.15 ± 0.008,0.179 ± 0.0086,0.302 ± 0.079,0.179 ± 0.01,0.253 ± 0.025,0.398 ± 0.011,0.339 ± 0.02
CO[C@@]1(NC(=O)C2SC(=C(C(N)=O)C(=O)O)S2)C(=O)N2C(C(=O)O)=C(CSc3nnnn3C)CS[C@@H]21 (some centres undefined) [Cefotetan],0.03883 ± 0.00012,0.0383 ± 0.0011,0.04147 ± 0.00015,0.03763 ± 0.00032,0.0413 ± 0.00026,0.03917 ± 5.8e-05,0.0535 ± 0.0059,0.048 ± 0.0045,0.0527 ± 0.0035,0.0511 ± 0.01,0.0461 ± 0.00061,0.0531 ± 0.0051
CN1C(C(=O)Nc2ccccn2)=C(O)c2ccccc2S1(=O)=O [Piroxicam],0.195 ± 0.0024,0.229 ± 0.0073,0.253 ± 0.0061,0.18 ± 0.013,0.127 ± 0.0038,0.155 ± 0.003,0.321 ± 0.013,0.282 ± 0.042,0.181 ± 0.015,0.227 ± 0.068,0.362 ± 0.1,0.259 ± 0.016
CCCNC(C)C(=O)Nc1c(C)csc1C(=O)OC (centres undefined) [Articaine hydrochloride],0.249 ± 0.0025,0.3163 ± 0.0008,0.266 ± 0.0049,0.213 ± 0.013,0.162 ± 0.0036,0.147 ± 0.0054,0.257 ± 0.064,0.442 ± 0.02,0.205 ± 0.016,0.236 ± 0.043,0.407 ± 0.015,0.316 ± 0.021
CCOC(=O)O[C@]1(C(=O)OCCl)CC[C@H]2[C@@H]3CCC4=CC(=O)C=C[C@]4(C)[C@H]3[C@@H](O)C[C@@]21C [Loteprednol etabonate],0.135 ± 0.003,0.167 ± 0.02,0.15 ± 0.0072,0.196 ± 0.028,0.114 ± 0.01,0.179 ± 0.0076,0.24 ± 0.019,0.26 ± 0.14,0.174 ± 0.027,0.233 ± 0.028,0.371 ± 0.017,0.219 ± 0.024
C[C@H](CS)C(=O)N1CCC[C@H]1C(=O)O [Captopril],0.259 ± 0.003,0.291 ± 0.019,0.253 ± 0.012,0.198 ± 0.027,0.176 ± 0.0095,0.148 ± 0.011,0.358 ± 0.044,0.399 ± 0.027,0.187 ± 0.019,0.21 ± 0.027,0.41 ± 0.0091,0.382 ± 0.021
Cc1ccc(-c2ncc(Cl)cc2-c2ccc(S(C)(=O)=O)cc2)cn1 [Etoricoxib],0.17 ± 0.0023,0.241 ± 0.006,0.213 ± 0.0045,0.184 ± 0.014,0.15 ± 0.0079,0.161 ± 0.0033,0.266 ± 0.076,0.241 ± 0.0033,0.204 ± 0.031,0.261 ± 0.029,0.414 ± 0.0091,0.281 ± 0.018
CCN(CC)C(=O)Nc1ccc(OCC(O)CNC(C)(C)C)c(C(C)=O)c1 (centres undefined) [Celiprolol HCl],0.215 ± 0.0023,0.292 ± 0.0042,0.247 ± 0.0042,0.221 ± 0.028,0.171 ± 0.0053,0.135 ± 0.0071,0.245 ± 0.048,0.341 ± 0.089,0.192 ± 0.009,0.264 ± 0.058,0.421 ± 0.0097,0.356 ± 0.014
Cc1cccc(Nc2ccccc2C(=O)O)c1C [Mefenamic acid],0.134 ± 0.0041,0.135 ± 0.0024,0.04523 ± 0.00015,0.141 ± 0.002,0.103 ± 0.0072,0.132 ± 0.0029,0.232 ± 0.03,0.26 ± 0.047,0.203 ± 0.027,0.208 ± 0.028,0.169 ± 0.094,0.149 ± 0.011
CC(=O)OCC(=O)[C@@]1(O)CC[C@H]2[C@@H]3CCC4=CC(=O)C=C[C@]4(C)[C@@]3(F)[C@@H](O)C[C@@]21C [Isoflupredone acetate],0.206 ± 0.028,0.266 ± 0.019,0.22 ± 0.0097,0.213 ± 0.015,0.128 ± 0.0061,0.13 ± 0.0065,0.348 ± 0.046,0.413 ± 0.056,0.21 ± 0.01,0.253 ± 0.038,0.389 ± 0.0064,0.286 ± 0.01
OC[C@H]1O[C@@H](Oc2ccc(O)cc2)[C@H](O)[C@@H](O)[C@@H]1O [Arbutin],0.245 ± 0.012,0.325 ± 0.02,0.272 ± 0.011,0.193 ± 0.021,0.191 ± 0.0053,0.144 ± 0.0033,0.21 ± 0.011,0.362 ± 0.092,0.209 ± 0.003,0.246 ± 0.051,0.403 ± 0.017,0.317 ± 0.013
Nc1ccc(O)c(C(=O)O)c1 [Mesalamine],0.2446 ± 0.0018,0.287 ± 0.014,0.278 ± 0.0044,0.2 ± 0.011,0.21 ± 0.0038,0.144 ± 0.0074,0.339 ± 0.052,0.362 ± 0.061,0.195 ± 0.024,0.213 ± 0.021,0.416 ± 0.0084,0.363 ± 0.011
CO[C@H]1/C=C/O[C@@]2(C)Oc3c(C)c(O)c4c(O)c(c(/C=N/N5CCN(C)CC5)c(O)c4c3C2=O)NC(=O)/C(C)=C\C=C\[C@H](C)[C@H](O)[C@@H](C)[C@@H](O)[C@@H](C)[C@H](OC(C)=O)[C@@H]1C [Rifampicin],0.0429 ± 0.0015,0.0442 ± 0.003,0.04117 ± 0.00021,0.0444 ± 0.0018,0.04127 ± 0.00012,0.043 ± 0.0014,0.0643 ± 0.011,0.0572 ± 0.0093,0.106 ± 0.094,0.0504 ± 0.00072,0.0557 ± 0.00079,0.0524 ± 0.00092
CN(C)CCCN1c2ccccc2Sc2ccccc21 [Promazine hydrochloride],0.189 ± 0.0053,0.227 ± 0.011,0.2724 ± 0.002,0.192 ± 0.01,0.129 ± 0.0026,0.158 ± 0.004,0.187 ± 0.03,0.261 ± 0.023,0.195 ± 0.017,0.254 ± 0.033,0.415 ± 0.0068,0.273 ± 0.0038
